Rows were chosen to be rich in hits. Some 0.45% of all compounds tested hit in one or more screens of this group.
EPAC2 antag = blocks human EPAC2 exchange factor. Q8WZA2. EPAC2 GEF exchange of Rap1B-BODIPY-GDP, fluorescence. Potency, µM (titrated, usually from 114 µM), for inactives: at the top dose activity, negative = inhibition, actives largely listed as inhibitors. 360,000 tested, 0.18% active. AID 720708; also: % is scaled to controls: 0 for no effect and ±100 for the full control effect; nearly all actives have a fitted effect of over 45% in size
EPAC1 agonist = agonists of human EPAC1 | EPAC1 agonist qHTS, biochemical assay; response scale: 100% = response to 6.5 mM cAMP | Potency, µM (top dose mostly 154 µM), inactives show at the highest dose activation, actives largely listed as activators | 360,000 tested, 0.073% active | AID 720707; also: nearly all actives have a fitted effect of over 60% in size
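Nucleotide exchange assay: 100 nM EPAC1 with 250 nM Rap1B loaded with BODIPY-GDP and 50 uM GDP, room temperature. Fluorescence (480/540 nm) read every 5 min for 30 min; signal change normalized to 6.5 mM cAMP as full agonist.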
EPAC1 antagonist = blocks human EPAC1 exchange factor; O95398; EPAC1 GEF assay, Rap1b-BODIPY-GDP exchange fluorescence; Potency, µM (doses to about 115 µM), for inactives: at the top dose activity change, negative = inhibition, hits mostly inhibitors; 360,000 tested, 0.14% active;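 also: plate controls were vehicle for no effect and positive control for full effect; nearly all actives have a fitted effect of over 50% in size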
EPAC2 ag = activates human EPAC2 exchange factor; Q8WZA2; 360,000 tested, 0.079% active; EPAC2 activation, biochemical qHTS; response scale: 100% = 6.5 mM cAMP response; Potency, µM (series often up to 154 µM), for the others: at the top dose activation, hits mostly activators; also: nearly all actives have a fitted effect of over 50% in size
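Compounds were titrated in qHTS against a Rap1B-BODIPY-GDP (250 nM) complex with EPAC2 (100 nM) and GDP (50 uM). BODIPY-GDP release tracked at 480/540 nm over 30 min at room temperature, normalized to 6.5 mM cAMP.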
USP2a block = blocks human ubiquitin-specific protease USP2a | O75604 | USP2 core, Ub-CHOP2 coupled fluorogenic reporter, 485/531 | Potency, µM (doses to about 38.3 µM), for inactives: top-dose activity change, negative = inhibition, hits mostly inhibitors | 330,000 tested, 0.01% active;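 also: plate controls were DMSO wells for no effect and full inhibition by NEM control for full effect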
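Deubiquitinase activity read as fluorescence (485/531 nm) after Ub-CHOP2 cleavage activates the enterokinase reporter on its substrate; USP2 core 10nM, Ub-CHOP2 and substrate 25nM each, 30min compound preincubation then 60min RT; data normalized to NEM, curves fitted.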
USP1-UAF1 inh = USP1/UAF1 (human) deubiquitinase inhibition | O94782 | AID 743255 | 390,000 tested, 0.23% active | Potency, µM (series often up to 57.1 µM), for inactives: at the highest dose activity change, negative = inhibition, most hits filed as inhibitors | recombinant USP1/UAF1, Ub-Rhodamine cleavage fluorescence; also: % is scaled to controls: 0 for no effect and ±100 for the full control effect; nearly all actives have a fitted effect of over 60% in size
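USP1/UAF1 complex at 1 nM was preincubated with compound for 15 min at room temperature, then Ub-Rho substrate (150nM final) was added. Fluorescence (480/540 nm) was read kinetically, 6 reads every 60 seconds.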
An asterisk follows results filed as active; i = inactive; ? = inconclusive; nt = no result shown; ! = repeats disagree. Calls follow the shape of the dose curve; as a rule, active = well fitted curve in the direction sought with a large enough effect; inconclusive = small, poorly fitted or top-dose-only effect, or another doubt; inactive = no such curve, though single readings can be large; an effect the other way counts as inactive or inconclusive. Potency is read from the fitted curve at half-maximal effect.

SMILES	EPAC2 antag	EPAC1 agonist	EPAC1 antagonist	EPAC2 ag	USP2a block	USP1-UAF1 inh
Cc1ccc(N2C(=O)NC(=O)/C(=C\C=C\c3ccco3)C2=O)cc1C	6.1%	-13.7%	56.2µM*	8.7%	-0.6%	-2.4%
O=C1NC(=O)N(Cc2ccco2)C(=O)/C1=C/C=C/c1ccco1	-0.8%	13.3%	56.2µM*	-6.2%	?	-12.1%
Nc1ccc2ccccc2c1	6.1%	-5.4%	-1.3%	-5.6%	nt	-4.7%
Cc1ccccc1N(CC(=O)NC1CCCC1)C(=O)c1csnn1	0.6%	-3.5%	?	3.8%	2.2%	-9.7%
C[C@H]1COC2=C1C(=O)C(=O)c1c2ccc2c1CCCC2(C)C	6.9%	-43.3%	44.7µM*	0.9%	2.3%	31.6µM*
CCOC(=O)[C@]12Cc3cc(Cl)ccc3[C@H]1N(C1CCCCC1)C(=O)c1cc(OC)ccc12	?	-6.6%	-19.1%	7.6%	nt	nt
CN1CCN(c2ccc(/C=C3\C(=O)NC(=S)N(c4cccc(Br)c4)C3=O)o2)CC1	3.2%	24.8%	-16.2%	15.0%	23.5%	31.6µM*
Oc1c(Cl)cccc1Cc1cc(Cl)cc(Cl)c1O	22.4µM*	0.3%	79.4µM*	-0.1%	nt	-5.4%
Cn1cc(/C=C2\C(=O)NC(=O)N(c3ccccc3)C2=O)c2ccccc21	43.8%	-1.0%	-9.0%	100µM*	1.6%	?
O=C1NC(=O)N(Cc2ccccc2)C(=O)/C1=C\C=C\c1ccco1	0.1%	9.4%	56.2µM*	2.7%	2.0%	-4.5%
O=C(O)CC1OCC=C2CN3CCC45c6ccccc6NC4C1C2CC35 (stereo not drawn)	2.0%	1.8%	5.0%	4.1%	-6.7%	6.8%
CCC(C)/C=C(C)/C=C/C1=CC2=C(Cl)C(=O)C(C)(OC(C)=O)C(=O)C2=CO1 (stereo not drawn)	-12.8%	-24.3%	?	-1.1%	2.2%	?
CCN1/C(=C/C=C/C2=[N+](CC)c3ccccc3C2(C)C)C(C)(C)c2ccccc21	144.4%	56.2µM*	47.1%	17.8µM*	nt	25.1µM*
CN1C[C@H](C(=O)NC2(C)OC3(O)[C@@H]4CCCN4C(=O)[C@H](Cc4ccccc4)N3C2=O)CC2c3cccc4[nH]cc(c34)C[C@H]21 (stereo partly drawn)	-8.9%	-3.4%	-6.1%	7.7%	nt	-14.9%
CCN(CC)c1ccc(N=Cc2c(O)n(CCc3ccc(OC)c(OC)c3)c(=O)[nH]c2=O)cc1	4.0%	16.4%	-18.9%	100µM*	4.7%	?
Oc1c(Cl)cc(Cl)cc1CN1CCN(Cc2ccccc2)CC1	0.3%	19.8%	-2.2%	12.4%	-7.8%	-0.7%
O=P(Nc1cccnc1)(Oc1ccccc1Cl)Oc1ccccc1Cl	56.2µM*	5.9%	-14.0%	6.1%	-0.4%	-7.3%
CCN(CC)C(=O)c1ccc(NC(=O)CCn2nc(-c3ccc(Cl)cc3)c3ccccc3c2=O)cc1	nt	nt	nt	nt	nt	-2.9%
C[C@@H]1C(=O)O[C@H]2C[C@@]34[C@H]5C[C@@H](C(C)(C)C)[C@]36[C@@H](OC(=O)[C@@H]6O)O[C@@]4(C(=O)O5)[C@]21O	3.1%	0.2%	2.6%	-3.0%	0.4%	-6.8%
O=C1NC(=S)N(c2ccc(F)cc2)C(=O)/C1=C\c1ccoc1	-29.9%	3.7%	?	-1.0%	1.6%	28.2µM*
COc1ccc(CCn2c(O)c(C=Nc3ccc(F)cc3)c(=O)[nH]c2=O)cc1OC	-1.1%	1.6%	-9.6%	-0.1%	-1.8%	2.1%
O=C1NC(=O)N(c2ccccc2)C(=O)/C1=C/C=C/c1ccco1	3.5%	6.9%	-16.3%	5.5%	18.8%	-12.1%
CC[C@H](C)/C=C(C)/C=C/C1=CC2=C(Cl)C(=O)[C@@](C)(OC(C)=O)C(=O)C2=CO1	3.55µM*	6.9%	35.5µM*	7.6%	nt	31.6µM*
O=c1c2ccccc2nc(/C=C\c2ccc(F)cc2)n1-c1ccccc1F	nt	nt	nt	nt	nt	-15.6%
CCCCCn1c(NC(=O)c2ccco2)c(C(=O)OCC)c2nc3ccccc3nc21	39.8µM*	-15.5%	50.1µM*	6.4%	0.3%	7.08µM*
SMILES	EPAC2 antag	EPAC1 agonist	EPAC1 antagonist	EPAC2 ag	USP2a block	USP1-UAF1 inh
CCOC(=O)c1c(NS(=O)(=O)c2ccccc2)n(CCCOC)c2nc3ccccc3nc12	?	7.0%	7.94µM*	23.4%	1.6%	1.78µM*
CCN(CC)c1ccc(N=Cc2c(O)n(-c3cc(OC)ccc3OC)c(=O)[nH]c2=O)cc1	31.7%	?	-8.2%	79.4µM*	1.6%	?
CN1/C(=C\C=C\C2=[N+](C)c3ccc4ccccc4c3C2(C)C)C(C)(C)c2ccccc21	nt	nt	nt	nt	-12.9%	nt
Cc1cc(/C=C2\C(=O)NC(=O)N(c3ccc(Cl)cc3)C2=O)c(C)n1-c1sc2c(c1C#N)CCCC2	-10.1%	-9.3%	50.1µM*	-11.0%	3.0%	?
CN1CC[C@@]2(C)c3cc(O)ccc3N(C)[C@@H]12	-24.2%	11.6%	?	12.6%	nt	28.2µM*
O=C(c1cc(-c2ccc(Cl)cc2)n(-c2ccc(Cl)cc2Cl)n1)N1CCOCC1	-17.0%	8.4%	-4.4%	10µM*	0.1%	-9.3%
O=C(O)CC1OCC=C2CN3CCC45C6=CC(=O)C(=O)C([N+](=O)[O-])=C6NC4C1C2CC35 (stereo not drawn)	?	10.7%	?	?	2.0%	5.01µM*
Cc1ccccc1Cn1cccc(C(=O)Nc2cc(Cl)ccc2C#N)c1=O	nt	nt	nt	nt	nt	-1.7%
Cc1ccc(N2C(=O)NC(=O)/C(=C\c3ccoc3)C2=O)cc1	13.0%	27.7%	-26.1%	11.8%	?	-30.6%
Cc1ccc(Cn2cccc(C(=O)Nc3ccc4c(c3)OCCO4)c2=O)cc1	nt	nt	nt	nt	nt	-16.1%
C[n+]1c2cc(N)ccc2cc2ccc(N)cc21	i	50.1µM*	i	100µM*	nt	3.98µM*!
O=C(O)Cn1cc(/C=C2\C(=O)NC(=O)N(c3ccc(Cl)cc3)C2=O)c2ccccc21	-24.3%	4.6%	-23.9%	3.7%	-6.2%	-20.7%
Cc1nc(-c2cccc(NC(=O)c3ccc(Cl)c(S(=O)(=O)N4CCCC4)c3)c2)cs1	29.1%	-16.6%	10.2%	13.6%	nt	?
O=C(c1cc(-c2cccc(Cl)c2)on1)N1CCOCC1	-11.0%	7.3%	-0.1%	2.5%	4.0%	?
Cc1nc2c(=O)n(C)c(=O)nc-2n(C)n1	?	-1.2%	100µM*	?	-0.8%	0.0316µM*

High-throughput results: PubChem, National Center for Advancing Translational Sciences (NCATS)
